In PubChem BioAssay:
Calls of active or inactive are those of the source.

Key:
[1] = test system: Plasmodium falciparum Sir2 (PF13_0152, Sir2A); assay: pfSir2 binders on small-molecule microarrays, primary screen, biochemical, small-molecule microarray, 635 nm fluorescence (AID 1098); conditions: small-molecule microarray binding, fluorescence 635 nm; higher = more signal;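 note: score merges spot fluorescence intensity with its signal-to-noise ratio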
[2] = small-molecule microarray binders of probe aDKK1, primary screen, biochemical, biotinylated probe, 635/667 nm fluorescence (AID 1099); conditions: higher = more signal;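 note: score merges 667nm spot fluorescence with signal to noise across triplicate slides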
[3] = small-molecule microarray binders of probe aCHRDL2, primary screen, biochemical, biotinylated probe, 635/667 nm fluorescence (AID 1100); conditions: higher = more signal
[4] = splicing luciferase reporter signal modulators, primary screen, spliceosome inhibition project, cell-based, HEK293, splice +/- reporter (AID 1101); conditions: luminescence, 24 h, higher = more signal, called active from +8 up or from −8 down;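 note: HEK293 cells carrying a splicing-competent luciferase reporter gene; test concentration not given here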
[5] = target: Fibroblast growth factor 10 (Homo sapiens) (UniProt O15520); assay: FGF10 binders on small-molecule microarrays, primary screen, biochemical, small-molecule microarray, 635 nm fluorescence (AID 1102); conditions: FGF10 binding, fluorescence 635 nm, higher = more signal
[6] = test system: glycogen synthase kinase-3 (GSK3A per assay name; protocol says GSK3B); assay: GSK3 binders on small-molecule microarrays, primary screen, biochemical, small-molecule microarray, 635 nm fluorescence, GSK3A (AID 1103); conditions: small-molecule microarray binding, fluorescence 635 nm; higher = more signal; note: the record names both GSK3A and GSK3B
[7] = target: Epidermal growth factor receptor (Homo sapiens) (UniProt P00533); assay: EGFR binders on small-molecule microarrays, primary screen, biochemical, small-molecule microarray, 635 nm fluorescence (AID 1104); conditions: EGFR binding, higher = more signal;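 note: score merges 667 nm emission intensity with spot signal to noise over triplicate slides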
[8] = target: Follistatin-related protein 3 (Homo sapiens) (UniProt O95633); assay: FSTL3 binders on small-molecule microarrays, primary screen, biochemical, small-molecule microarray, 635 nm fluorescence (AID 1105); conditions: FSTL3 binding, higher = more signal;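 note: score merges emission near 667 nm and signal to noise per printed spot across three slides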
[9] = target: Dickkopf-related protein 1 (Homo sapiens) (UniProt O94907); assay: DKK1 binders on small-molecule microarrays, primary screen, biochemical, small-molecule microarray, 635 nm fluorescence scan (AID 1106); conditions: DKK1 binding, higher = more signal;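 note: score merges emission near 667 nm with signal to noise over three replicate slides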
[10] = test system: Inhibin beta A chain (activin A); assay: INHBA (activin A) binders on microarrays, primary screen, biochemical, small-molecule microarray, 635 nm fluorescence scan (AID 1107); conditions: small-molecule microarray binding, higher = more signal;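 note: mouse activin A protein probed at 4.33 µg/mL on printed slides; score merges bound-protein fluorescence near 667 nm with spot signal-to-noise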
[11] = test system: Human papillomavirus type 1a protein E7 (residues 44-93); assay: HPV1a E7 fragment binders on microarrays, primary screen, biochemical, small-molecule microarray, residues 44-93, 635 nm fluorescence (AID 1108); conditions: small-molecule microarray binding, fluorescence 635 nm; higher = more signal;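 note: E7 fragment applied at 1 µg/mL in TBST for 1 h at 4 C; score combines spot fluorescence with its signal to noise ratio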
[12] = modulators of HCV replicon luciferase signal, primary screen, HCV replication inhibitor project, Huh7 cells, luciferase reporter (AID 1109); conditions: 48 h, higher = more signal;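 note: huh7 hepatoma cells harbouring a luciferase neomycin HCV replicon reporter; luciferase luminescence as measure of HCV replicon replication; test concentration not given here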
[13] = target: Left-right determination factor 2 (Homo sapiens) (UniProt O00292); assay: LEFTY2 binders on small-molecule microarrays, primary screen, biochemical, small-molecule microarray, 635 nm fluorescence scan (AID 1110); conditions: LEFTY2 binding, higher = more signal
[14] = target: Calmodulin-1 (Homo sapiens) (UniProt P0DP23); assay: CALM1 binders on microarrays, EGTA buffer, profiling panel, biochemical, small-molecule microarray, Cy5-labelled CALM1 (AID 1111); conditions: Cy5-CALM1 binding fluorescence, higher = more signal;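 note: labelled calmodulin applied in Tris saline Tween buffer holding calcium plus EGTA and DTT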
[15] = target: Calmodulin-1 (Homo sapiens) (UniProt P0DP23); assay: calcium-bound CALM1 binders on microarrays, profiling panel, artefact control for SMM control-protein annotation, biochemical, small-molecule microarray, Cy5-labelled CALM1, plus calcium (AID 1112); conditions: Cy5-CALM1 binding fluorescence, higher = more signal;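 note: score merges spot fluorescence with signal to noise from triplicate slides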
[16] = small-molecule microarray binders of probe aWnt5a, primary screen, biochemical, biotinylated probe, 635/667 nm fluorescence (AID 1113); conditions: higher = more signal;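 note: score merges 667 nm fluorescence intensity with signal-to-noise per printed feature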
[17] = small-molecule microarray binders of probe aShh, primary screen, biochemical, biotinylated probe, 635/667 nm fluorescence (AID 1114); conditions: higher = more signal;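 note: probe is biotin-labelled aShh protein from a stem cell growth factor screen; measures binding of labelled protein to compounds printed on the slide; score merges feature fluorescence at 667 nm with signal-to-noise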
[18] = small-molecule microarray binders of probe aNog, primary screen, biochemical, biotinylated probe, 635/667 nm fluorescence (AID 1115); conditions: higher = more signal;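 note: probe is biotinylated aNog protein used at 0.15 µg/mL for 1 h at 4 C; z-score combines 667 nm fluorescence of each spot with its signal to noise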
[19] = target: Torsin-1A-interacting protein 1 (Homo sapiens) (UniProt Q5JTV8); assay: LAP1 binders from COS7 cell lysate, primary screen, small-molecule microarray, 635/667 nm fluorescence (AID 1116); conditions: COS7-hLAP1 lysate binding, 635 nm fluorescence, higher = more signal
[20] = target: Alpha-bungarotoxin (Bungarus multicinctus) (UniProt P60615); assay: alpha-bungarotoxin binders on microarray, profiling panel, artefact control for SMM control protein annotation, biochemical, small-molecule microarray, Alexa647 label, 635/667 nm fluorescence (AID 1117); conditions: alpha-BTX-A647 binding fluorescence, higher = more signal
Sequence of Alpha-bungarotoxin (Bungarus multicinctus) (P60615 whole entry, looked up): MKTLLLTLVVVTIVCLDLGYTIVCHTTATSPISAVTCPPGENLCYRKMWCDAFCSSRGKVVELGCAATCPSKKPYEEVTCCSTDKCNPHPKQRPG

Sequence of Fibroblast growth factor 10 (Homo sapiens) (O15520 whole entry, looked up): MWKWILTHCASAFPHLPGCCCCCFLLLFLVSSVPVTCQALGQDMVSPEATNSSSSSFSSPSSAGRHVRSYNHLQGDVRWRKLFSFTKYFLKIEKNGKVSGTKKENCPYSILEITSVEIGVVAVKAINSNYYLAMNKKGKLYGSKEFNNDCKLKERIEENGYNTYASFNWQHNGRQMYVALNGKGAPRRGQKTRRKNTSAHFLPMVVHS
Sequence of Follistatin-related protein 3 (Homo sapiens) (O95633 whole entry, looked up): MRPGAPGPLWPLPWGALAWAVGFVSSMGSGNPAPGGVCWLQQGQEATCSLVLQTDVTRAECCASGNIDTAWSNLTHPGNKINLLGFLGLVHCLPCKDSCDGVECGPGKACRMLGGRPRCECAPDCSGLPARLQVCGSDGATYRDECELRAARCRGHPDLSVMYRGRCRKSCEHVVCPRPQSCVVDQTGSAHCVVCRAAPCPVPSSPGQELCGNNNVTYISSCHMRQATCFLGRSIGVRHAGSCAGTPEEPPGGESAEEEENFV
Sequence of Left-right determination factor 2 (Homo sapiens) (O00292 whole entry, looked up): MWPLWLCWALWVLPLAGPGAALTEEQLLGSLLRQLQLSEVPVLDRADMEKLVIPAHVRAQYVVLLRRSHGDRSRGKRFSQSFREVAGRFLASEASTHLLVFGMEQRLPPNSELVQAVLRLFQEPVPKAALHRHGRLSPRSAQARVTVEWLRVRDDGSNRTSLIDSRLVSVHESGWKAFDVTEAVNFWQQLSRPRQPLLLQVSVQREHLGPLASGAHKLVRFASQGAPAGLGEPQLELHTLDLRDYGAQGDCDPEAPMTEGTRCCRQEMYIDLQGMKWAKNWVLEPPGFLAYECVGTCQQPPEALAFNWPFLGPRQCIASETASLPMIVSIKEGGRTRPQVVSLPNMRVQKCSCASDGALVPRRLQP
Sequence of Torsin-1A-interacting protein 1 (Homo sapiens) (Q5JTV8 whole entry, looked up): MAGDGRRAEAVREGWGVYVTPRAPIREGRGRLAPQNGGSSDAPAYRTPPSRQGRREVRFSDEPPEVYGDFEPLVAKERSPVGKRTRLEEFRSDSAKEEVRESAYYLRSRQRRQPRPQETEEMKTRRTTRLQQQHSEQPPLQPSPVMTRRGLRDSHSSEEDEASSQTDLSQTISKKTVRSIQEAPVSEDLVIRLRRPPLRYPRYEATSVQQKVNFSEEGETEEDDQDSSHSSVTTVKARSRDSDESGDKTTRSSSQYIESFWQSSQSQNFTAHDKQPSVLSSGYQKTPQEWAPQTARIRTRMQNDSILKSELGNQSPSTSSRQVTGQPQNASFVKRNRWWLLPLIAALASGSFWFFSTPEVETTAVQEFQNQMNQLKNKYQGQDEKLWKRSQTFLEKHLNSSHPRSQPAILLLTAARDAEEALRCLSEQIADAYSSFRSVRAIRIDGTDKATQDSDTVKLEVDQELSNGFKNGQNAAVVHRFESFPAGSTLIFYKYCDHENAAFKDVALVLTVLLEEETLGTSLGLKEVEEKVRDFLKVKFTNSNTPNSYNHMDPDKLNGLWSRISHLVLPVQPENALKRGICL
Sequence of Epidermal growth factor receptor (Homo sapiens) (P00533 whole entry, looked up): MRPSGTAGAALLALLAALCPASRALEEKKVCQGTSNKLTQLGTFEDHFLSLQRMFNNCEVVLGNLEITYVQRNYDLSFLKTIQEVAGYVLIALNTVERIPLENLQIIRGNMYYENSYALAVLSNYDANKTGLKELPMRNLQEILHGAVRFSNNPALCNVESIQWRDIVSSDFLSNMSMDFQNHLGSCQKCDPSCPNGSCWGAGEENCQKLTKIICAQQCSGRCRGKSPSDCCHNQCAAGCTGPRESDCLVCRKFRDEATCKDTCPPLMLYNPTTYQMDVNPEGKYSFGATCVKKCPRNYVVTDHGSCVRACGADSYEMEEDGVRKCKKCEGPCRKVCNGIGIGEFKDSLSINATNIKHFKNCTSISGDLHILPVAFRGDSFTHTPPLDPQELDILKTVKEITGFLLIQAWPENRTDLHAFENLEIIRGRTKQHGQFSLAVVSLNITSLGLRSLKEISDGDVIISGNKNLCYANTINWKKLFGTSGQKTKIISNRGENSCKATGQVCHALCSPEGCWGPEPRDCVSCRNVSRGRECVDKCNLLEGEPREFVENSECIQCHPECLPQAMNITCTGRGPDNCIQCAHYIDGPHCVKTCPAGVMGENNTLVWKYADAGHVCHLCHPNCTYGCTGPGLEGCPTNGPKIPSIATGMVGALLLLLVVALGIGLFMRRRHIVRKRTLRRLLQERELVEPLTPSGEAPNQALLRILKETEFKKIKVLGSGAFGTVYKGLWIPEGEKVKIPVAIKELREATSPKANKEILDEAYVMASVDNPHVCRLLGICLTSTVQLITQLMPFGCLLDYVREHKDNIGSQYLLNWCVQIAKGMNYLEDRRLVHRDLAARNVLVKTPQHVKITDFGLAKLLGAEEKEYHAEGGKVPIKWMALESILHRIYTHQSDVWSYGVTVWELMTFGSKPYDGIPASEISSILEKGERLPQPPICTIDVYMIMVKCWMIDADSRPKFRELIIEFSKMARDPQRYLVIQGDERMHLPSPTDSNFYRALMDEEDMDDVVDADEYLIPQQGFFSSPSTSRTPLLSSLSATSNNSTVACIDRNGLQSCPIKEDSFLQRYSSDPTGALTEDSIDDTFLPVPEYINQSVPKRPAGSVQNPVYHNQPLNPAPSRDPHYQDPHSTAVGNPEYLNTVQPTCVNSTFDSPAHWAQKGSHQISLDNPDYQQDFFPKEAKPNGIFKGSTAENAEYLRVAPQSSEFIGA
Sequence of Dickkopf-related protein 1 (Homo sapiens) (O94907 whole entry, looked up): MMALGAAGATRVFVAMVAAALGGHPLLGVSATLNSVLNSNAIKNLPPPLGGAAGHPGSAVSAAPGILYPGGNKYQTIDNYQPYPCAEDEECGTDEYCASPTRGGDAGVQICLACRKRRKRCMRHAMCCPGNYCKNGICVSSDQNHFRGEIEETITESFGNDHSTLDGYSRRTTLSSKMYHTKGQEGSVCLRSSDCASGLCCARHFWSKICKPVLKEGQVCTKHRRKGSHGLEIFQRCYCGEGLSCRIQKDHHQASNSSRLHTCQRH

Compound | composite z-score [1] | composite z-score [2] | composite z-score [3] | z-score [4] | composite z-score [5] | composite z-score [6] | composite z-score [7] | composite z-score [8] | composite z-score [9] | composite z-score [10] | composite z-score [11] | z-score [12] | composite z-score [13] | composite z-score [14] | composite z-score [15] | composite z-score [16] | composite z-score [17] | composite z-score [18] | composite z-score [19] | composite z-score [20]
O=C1OCCC/C=C\[C@H]2OC34C=CCN(Cc5ccccc5)C(=O)[C@H]3N(CCCCCO)C(=O)[C@@H]4C12 (stereo not given in full) | 1.21 | -0.312 | 0.312 | -0.0325 (inactive) | -0.744 | -0.823 | -1.1 | -0.808 | -0.663 | 0.933 | -0.486 | -1.06 | -0.296 | -1 | -0.775 | -0.169 | 0.0121 | 0.0847 | 2.22 | -1.57
COC(=O)[C@@]1(Cc2ccc(OC)cc2)[C@@H]2[C@@H](CC(=O)[C@H]2CC(=O)C(=O)N2CCCC2)CN1C(=O)c1ccccc1 | 1.66 | 2.76 | 1.21 | -2.69 (inactive) | 1.44 | 1.07 | 0.725 | 0.868 | 0.823 | 0.846 | 0.43 | -1.83 | 0.352 | 2.05 | 1.02 | 1.31 | 2.68 | 2.97 | 2.12 | 1.49
Cc1ccccc1C(O)C1C=CC2C(=O)N(c3ccccc3)C(=O)C2N1Nc1ccccc1F (stereo not given) | 1.31 | 0.938 | 1.23 | 0.476 (inactive) | 0.77 | 0.45 | 0.153 | 0.836 | -0.6 | 1.04 | 1.34 | 1.97 | -0.0612 | 2.36 | 0.789 | 0.156 | 0.232 | 1.81 | 1.78 | 1.83
COc1ccc([Si](C)(C)[C@H]2[C@H](CCn3cc([C@H](O)c4ccccc4)nn3)O[C@@]3(C(=O)N(C)c4c(Br)cc(C)cc43)[C@@H]2C)cc1 | -0.34 | -0.189 | 0.387 | -0.923 (inactive) | 0.574 | 0.0322 | -0.597 | -0.499 | 0.335 | 0.227 | -0.0087 | -4.19 | 0.285 | 0.0287 | -0.0094 | -0.124 | 0.0796 | -0.411 | 0.088 | 0.14
C=CCC(OC(C)=O)[C@@H]1[C@@H](N(Cc2ccc(-c3cccc(C(F)(F)F)c3)o2)C(=O)Cc2ccc(F)cc2)c2cc(OCCCO)ccc2N1C(=O)c1ccc2ccccc2n1 (stereo not given in full) | -0.106 | 0.0195 | 0.416 | -0.362 (inactive) | -0.218 | -1.85 | -0.35 | -0.281 | -0.0545 | 1.58 | -0.848 | -0.937 | -0.0009 | -0.297 | 0.195 | -0.0462 | -0.185 | -0.172 | 0.0265 | -0.124
CCCCN1CC=CC23O[C@@H]4/C=C\CCC(C)OC(=O)C4[C@H]2C(=O)N(C(C)CO)[C@@H]3C1=O (stereo not given in full) | 0.356 | -0.463 | -0.471 | 1.07 (inactive) | -0.816 | -0.937 | -0.659 | -0.719 | -0.127 | 1.19 | -1.13 | 0.263 | -0.0716 | -0.325 | -1.04 | -0.178 | -0.2 | -0.188 | 0.201 | -0.606
COc1ccc(NC(=O)O[C@H]2[C@H](OC(=O)Nc3ccc4c(c3)OCO4)[C@H](OC(=O)Nc3ccc4c(c3)OCO4)[C@@H](OC)O[C@@H]2CO)cc1 | 1.51 | 0.125 | 0.58 | -0.213 (inactive) | 0.81 | 1.23 | -0.385 | 0.59 | 0.409 | 0.753 | 1.08 | 0.0346 | -0.0444 | 0.888 | -0.958 | -0.0643 | 0.0469 | -0.147 | 0.94 | 0.425
CC(C)(C)OC(=O)CC[C@]1(C(=O)N2CCOCC2)N=C(c2ccc(OCCCO)cc2)O[C@H]1c1ccccc1CN=[N+]=[N-] | 1.61 | 0.528 | 0.885 | -0.371 (inactive) | 1.4 | 1.32 | -0.0261 | 1.08 | -0.0465 | 0.543 | 1.36 | -0.229 | -0.457 | 1.27 | 0.15 | -0.0221 | -0.141 | 1.92 | 2.38 | 1.68
CCOC(=O)C[C@H]1[C@H](OC(=O)c2ccc(-c3ccccc3)cc2)[C@@H](NC(=O)CC(C)C)c2cc(OCCCO)ccc2N1C(=O)Cc1ccc(OC)cc1 | -0.146 | 0.448 | 0.624 | -0.463 (inactive) | 0.22 | 0.0434 | -0.263 | -0.195 | -0.204 | -0.353 | 0.157 | -1.84 | 0.141 | 1.05 | 0.335 | -0.0523 | -0.2 | -0.126 | 0.418 | 0.446
C=CCC(OC(C)=O)[C@@H]1[C@@H](N(Cc2cc3ccccc3o2)C(=O)c2ccc(-c3ccccc3)cc2)c2cc(OCCCO)ccc2N1C(=O)c1ccc2ccccc2n1 (stereo not given in full) | -0.148 | 0.0919 | 0.51 | -0.0569 (inactive) | -0.0302 | -1.24 | -0.0803 | -0.205 | 0.157 | 1.33 | 0.061 | 0.104 | 0.163 | -0.12 | 0.898 | 0.107 | -0.124 | -0.961 | 0.554 | 0.113
